Tests used:
Experiment in all cases: log2 ratio of Biotin-Ahx-Ub-VS probe labelling (fragment/DMSO); higher = less target engagement (more negative = stronger competition), active = hit call of the paper (q ≤ 0.05, log2 ratio ≤ -1)
Conditions in all cases: compound concentration: 200 uM; treatment time: 3 h
[1] = target: T1, USP19 (UniProt O94966)
T1 sequence (whole entry): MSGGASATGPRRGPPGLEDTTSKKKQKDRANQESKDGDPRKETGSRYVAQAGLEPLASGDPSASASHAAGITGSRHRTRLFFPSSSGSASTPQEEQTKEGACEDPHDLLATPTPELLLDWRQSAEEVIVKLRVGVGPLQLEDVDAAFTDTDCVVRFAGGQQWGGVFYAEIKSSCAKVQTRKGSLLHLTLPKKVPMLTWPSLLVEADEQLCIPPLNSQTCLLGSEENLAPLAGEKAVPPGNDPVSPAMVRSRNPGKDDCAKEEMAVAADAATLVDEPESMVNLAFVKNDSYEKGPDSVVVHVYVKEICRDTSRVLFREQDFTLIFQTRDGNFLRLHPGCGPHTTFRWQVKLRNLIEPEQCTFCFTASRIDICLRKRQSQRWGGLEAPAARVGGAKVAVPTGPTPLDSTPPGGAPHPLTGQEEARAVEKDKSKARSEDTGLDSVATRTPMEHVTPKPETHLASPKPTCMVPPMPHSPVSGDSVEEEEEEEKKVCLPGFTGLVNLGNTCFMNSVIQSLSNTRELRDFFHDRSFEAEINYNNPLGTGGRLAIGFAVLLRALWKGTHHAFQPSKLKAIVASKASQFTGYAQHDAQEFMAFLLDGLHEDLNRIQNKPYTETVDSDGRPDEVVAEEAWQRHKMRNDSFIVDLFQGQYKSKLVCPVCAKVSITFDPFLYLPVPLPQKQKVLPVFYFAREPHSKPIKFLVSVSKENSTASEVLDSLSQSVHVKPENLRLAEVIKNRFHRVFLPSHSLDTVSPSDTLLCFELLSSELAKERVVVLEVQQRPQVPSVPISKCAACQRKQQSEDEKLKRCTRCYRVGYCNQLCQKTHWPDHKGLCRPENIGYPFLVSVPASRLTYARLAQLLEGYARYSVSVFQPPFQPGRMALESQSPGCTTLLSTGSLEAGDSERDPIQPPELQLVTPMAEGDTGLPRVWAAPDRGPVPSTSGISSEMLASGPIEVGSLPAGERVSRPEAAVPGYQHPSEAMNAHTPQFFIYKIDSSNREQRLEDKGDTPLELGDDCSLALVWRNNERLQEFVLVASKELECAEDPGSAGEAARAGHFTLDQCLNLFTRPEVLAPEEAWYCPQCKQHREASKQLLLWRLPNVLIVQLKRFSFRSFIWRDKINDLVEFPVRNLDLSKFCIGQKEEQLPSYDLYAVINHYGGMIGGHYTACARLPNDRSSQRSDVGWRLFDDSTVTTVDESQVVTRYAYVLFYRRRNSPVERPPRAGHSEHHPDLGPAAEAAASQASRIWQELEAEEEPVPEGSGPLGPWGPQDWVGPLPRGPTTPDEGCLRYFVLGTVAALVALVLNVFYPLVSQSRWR
Procedure, shortened: (§1)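 HEK293T lysate, 495 µg per sample in Tris/CHAPS/IGEPAL buffer with protease inhibitors, was treated in triplicate with fragment at 200 µM or vehicle for 3 h and then with Biotin-Ahx-Ub-VS at 0.5 µM final for 1 h. Labelled DUBs were NeutrAvidin-enriched, digested with LysC and trypsin, and run by diaPASEF LC-MS/MS. Spectronaut label-free quantities were global-median-normalised, and values are average log2 fragment/vehicle ratios by unpaired t-test on proteins with ≥2 unique peptides.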

[2] = target: T2, USP22 (UniProt Q9UPT9)
T2 sequence (whole entry): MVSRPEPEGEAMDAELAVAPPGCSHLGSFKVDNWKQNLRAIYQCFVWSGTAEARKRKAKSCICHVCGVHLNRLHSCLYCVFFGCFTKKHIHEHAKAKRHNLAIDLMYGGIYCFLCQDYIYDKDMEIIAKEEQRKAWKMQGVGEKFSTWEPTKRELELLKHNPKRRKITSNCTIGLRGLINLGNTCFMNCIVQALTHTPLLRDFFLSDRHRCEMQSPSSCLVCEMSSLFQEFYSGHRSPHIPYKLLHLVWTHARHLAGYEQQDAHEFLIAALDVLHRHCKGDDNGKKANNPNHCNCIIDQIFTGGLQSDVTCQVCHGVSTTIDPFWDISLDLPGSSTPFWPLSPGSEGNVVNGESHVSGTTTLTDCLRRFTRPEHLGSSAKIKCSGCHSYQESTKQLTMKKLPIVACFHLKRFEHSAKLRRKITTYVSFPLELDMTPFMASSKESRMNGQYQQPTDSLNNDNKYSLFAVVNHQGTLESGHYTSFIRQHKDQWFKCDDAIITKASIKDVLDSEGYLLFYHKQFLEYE
Procedure, shortened: as §1

[3] = target: USP24 (UniProt Q9UPU5)
Procedure, shortened: as §1

[4] = target: T3, USP25 (UniProt Q9UHP3)
T3 sequence (whole entry): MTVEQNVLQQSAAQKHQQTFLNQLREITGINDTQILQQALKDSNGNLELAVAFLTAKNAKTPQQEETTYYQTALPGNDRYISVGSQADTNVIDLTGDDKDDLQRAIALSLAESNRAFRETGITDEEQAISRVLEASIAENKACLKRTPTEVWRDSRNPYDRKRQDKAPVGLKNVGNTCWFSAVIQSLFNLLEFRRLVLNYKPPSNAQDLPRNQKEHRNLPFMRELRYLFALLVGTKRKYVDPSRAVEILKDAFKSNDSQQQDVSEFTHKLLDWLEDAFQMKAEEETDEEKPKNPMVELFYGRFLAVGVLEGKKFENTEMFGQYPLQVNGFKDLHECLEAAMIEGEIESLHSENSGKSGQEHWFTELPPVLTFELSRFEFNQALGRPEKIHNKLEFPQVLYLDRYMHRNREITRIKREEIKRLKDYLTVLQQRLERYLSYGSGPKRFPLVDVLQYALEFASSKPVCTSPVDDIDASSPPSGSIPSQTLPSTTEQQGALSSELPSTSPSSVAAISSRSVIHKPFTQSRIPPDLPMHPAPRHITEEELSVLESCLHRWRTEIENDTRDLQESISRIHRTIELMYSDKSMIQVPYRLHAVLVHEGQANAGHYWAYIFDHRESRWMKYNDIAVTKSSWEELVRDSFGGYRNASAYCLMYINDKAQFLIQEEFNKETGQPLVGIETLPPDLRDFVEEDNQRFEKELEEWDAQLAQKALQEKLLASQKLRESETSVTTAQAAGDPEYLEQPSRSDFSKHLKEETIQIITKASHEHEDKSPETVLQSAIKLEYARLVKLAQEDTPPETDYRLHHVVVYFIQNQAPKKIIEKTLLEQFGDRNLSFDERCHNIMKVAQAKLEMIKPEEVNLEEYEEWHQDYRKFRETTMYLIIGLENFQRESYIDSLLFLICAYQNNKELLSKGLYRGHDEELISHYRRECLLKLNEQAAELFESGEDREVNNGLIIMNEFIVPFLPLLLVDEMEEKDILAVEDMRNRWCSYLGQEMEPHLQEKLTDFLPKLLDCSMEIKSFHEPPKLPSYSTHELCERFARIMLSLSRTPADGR
Procedure, shortened: as §1

[5] = target: T4, USP28 (UniProt Q96RU2)
T4 sequence (whole entry): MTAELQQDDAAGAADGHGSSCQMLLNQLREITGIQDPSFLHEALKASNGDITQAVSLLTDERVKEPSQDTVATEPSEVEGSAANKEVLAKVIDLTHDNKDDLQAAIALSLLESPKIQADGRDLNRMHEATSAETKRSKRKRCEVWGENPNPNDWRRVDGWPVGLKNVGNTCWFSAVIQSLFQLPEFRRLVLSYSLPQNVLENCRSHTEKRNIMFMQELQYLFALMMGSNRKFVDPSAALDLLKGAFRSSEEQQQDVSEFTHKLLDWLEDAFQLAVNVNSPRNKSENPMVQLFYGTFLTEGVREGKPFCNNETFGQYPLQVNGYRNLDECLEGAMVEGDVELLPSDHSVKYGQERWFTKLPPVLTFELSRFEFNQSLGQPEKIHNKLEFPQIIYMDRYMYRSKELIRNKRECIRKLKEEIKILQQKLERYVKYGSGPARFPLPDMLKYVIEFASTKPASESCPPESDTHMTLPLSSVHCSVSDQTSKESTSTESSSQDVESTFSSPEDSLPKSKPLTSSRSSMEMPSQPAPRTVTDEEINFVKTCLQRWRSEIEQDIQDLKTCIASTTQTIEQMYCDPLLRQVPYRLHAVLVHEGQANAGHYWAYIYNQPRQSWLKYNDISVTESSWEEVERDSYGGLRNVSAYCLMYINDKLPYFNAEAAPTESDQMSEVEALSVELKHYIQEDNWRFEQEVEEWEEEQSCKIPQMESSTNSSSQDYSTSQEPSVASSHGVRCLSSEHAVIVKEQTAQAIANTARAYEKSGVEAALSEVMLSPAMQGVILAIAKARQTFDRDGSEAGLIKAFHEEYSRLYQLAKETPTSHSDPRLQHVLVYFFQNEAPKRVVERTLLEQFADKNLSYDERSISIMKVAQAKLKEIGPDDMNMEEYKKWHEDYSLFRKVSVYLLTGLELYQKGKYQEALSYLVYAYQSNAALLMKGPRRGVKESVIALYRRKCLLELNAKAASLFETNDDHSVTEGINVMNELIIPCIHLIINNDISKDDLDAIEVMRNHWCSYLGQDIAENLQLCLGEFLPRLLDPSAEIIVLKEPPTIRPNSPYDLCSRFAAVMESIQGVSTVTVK
Procedure, shortened: as §1

Measured: log2 ratio of Biotin-Ahx-Ub-VS probe labelling

USP24, sequence (Q9UPU5 whole entry): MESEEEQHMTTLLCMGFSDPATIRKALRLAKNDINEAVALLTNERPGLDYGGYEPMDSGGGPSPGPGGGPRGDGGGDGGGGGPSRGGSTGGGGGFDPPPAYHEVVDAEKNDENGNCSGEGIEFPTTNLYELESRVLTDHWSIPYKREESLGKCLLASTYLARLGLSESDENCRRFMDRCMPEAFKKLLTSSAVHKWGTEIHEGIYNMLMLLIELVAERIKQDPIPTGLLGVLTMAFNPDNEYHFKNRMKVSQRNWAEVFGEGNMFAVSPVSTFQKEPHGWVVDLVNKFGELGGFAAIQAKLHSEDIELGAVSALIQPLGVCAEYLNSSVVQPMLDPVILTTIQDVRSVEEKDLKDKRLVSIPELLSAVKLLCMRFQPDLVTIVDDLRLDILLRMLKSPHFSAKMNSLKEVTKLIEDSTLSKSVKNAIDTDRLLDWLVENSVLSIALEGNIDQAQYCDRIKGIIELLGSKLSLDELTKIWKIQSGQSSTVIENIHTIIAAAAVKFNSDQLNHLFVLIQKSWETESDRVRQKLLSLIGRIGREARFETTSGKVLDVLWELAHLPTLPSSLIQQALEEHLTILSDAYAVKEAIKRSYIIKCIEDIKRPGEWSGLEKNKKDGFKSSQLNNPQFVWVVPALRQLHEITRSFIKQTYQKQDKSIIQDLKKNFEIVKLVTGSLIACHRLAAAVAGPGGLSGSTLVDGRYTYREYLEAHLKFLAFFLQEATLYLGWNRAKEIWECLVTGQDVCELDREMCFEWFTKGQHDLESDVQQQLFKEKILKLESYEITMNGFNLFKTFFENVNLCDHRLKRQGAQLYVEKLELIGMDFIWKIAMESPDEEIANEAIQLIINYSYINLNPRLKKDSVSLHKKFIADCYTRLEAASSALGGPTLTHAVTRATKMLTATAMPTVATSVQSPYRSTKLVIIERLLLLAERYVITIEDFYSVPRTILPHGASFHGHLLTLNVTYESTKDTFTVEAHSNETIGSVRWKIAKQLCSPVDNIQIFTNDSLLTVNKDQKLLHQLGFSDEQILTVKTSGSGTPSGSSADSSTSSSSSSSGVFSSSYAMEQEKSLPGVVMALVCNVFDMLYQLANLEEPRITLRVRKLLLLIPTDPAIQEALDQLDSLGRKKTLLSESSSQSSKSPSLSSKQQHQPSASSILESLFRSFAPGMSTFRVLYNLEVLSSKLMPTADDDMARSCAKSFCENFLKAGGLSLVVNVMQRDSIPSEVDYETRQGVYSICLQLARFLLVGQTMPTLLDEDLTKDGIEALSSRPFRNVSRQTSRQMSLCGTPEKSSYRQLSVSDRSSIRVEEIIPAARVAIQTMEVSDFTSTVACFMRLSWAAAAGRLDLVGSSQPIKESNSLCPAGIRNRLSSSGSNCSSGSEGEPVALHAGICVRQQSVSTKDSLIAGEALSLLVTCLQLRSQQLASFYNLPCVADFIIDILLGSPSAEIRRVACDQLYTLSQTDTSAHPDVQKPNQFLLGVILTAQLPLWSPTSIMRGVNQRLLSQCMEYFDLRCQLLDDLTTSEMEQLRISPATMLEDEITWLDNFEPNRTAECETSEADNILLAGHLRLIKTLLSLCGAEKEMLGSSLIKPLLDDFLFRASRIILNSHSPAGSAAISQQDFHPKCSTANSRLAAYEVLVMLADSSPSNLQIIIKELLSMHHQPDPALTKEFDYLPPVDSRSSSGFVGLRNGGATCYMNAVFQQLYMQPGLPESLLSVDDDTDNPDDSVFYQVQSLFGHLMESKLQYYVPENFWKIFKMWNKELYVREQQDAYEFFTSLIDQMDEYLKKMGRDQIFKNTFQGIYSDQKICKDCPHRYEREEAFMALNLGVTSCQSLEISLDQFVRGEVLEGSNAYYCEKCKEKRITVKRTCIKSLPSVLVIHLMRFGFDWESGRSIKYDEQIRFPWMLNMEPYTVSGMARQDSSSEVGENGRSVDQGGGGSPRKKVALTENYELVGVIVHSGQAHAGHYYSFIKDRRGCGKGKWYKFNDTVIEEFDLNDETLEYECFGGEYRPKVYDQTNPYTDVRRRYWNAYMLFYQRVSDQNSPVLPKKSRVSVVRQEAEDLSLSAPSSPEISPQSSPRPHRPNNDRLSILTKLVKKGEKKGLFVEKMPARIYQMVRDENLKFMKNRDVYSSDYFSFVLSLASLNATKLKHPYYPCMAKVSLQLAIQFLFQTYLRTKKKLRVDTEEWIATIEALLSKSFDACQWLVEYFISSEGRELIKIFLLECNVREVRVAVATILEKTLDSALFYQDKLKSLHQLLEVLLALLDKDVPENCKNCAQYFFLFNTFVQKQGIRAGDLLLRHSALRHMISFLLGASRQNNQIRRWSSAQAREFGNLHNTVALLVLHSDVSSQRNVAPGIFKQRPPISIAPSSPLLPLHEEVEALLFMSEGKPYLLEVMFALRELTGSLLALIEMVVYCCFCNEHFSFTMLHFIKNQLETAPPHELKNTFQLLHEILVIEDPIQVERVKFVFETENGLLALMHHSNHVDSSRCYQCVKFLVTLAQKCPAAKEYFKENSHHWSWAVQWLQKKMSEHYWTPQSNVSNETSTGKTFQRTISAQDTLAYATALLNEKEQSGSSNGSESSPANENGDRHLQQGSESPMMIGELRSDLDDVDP

O=C(CCl)N(C1=CCCCC1)C1CC1
inactive: [1] -0.0989 | [2] -0.481 | [3] -0.573 | [4] -0.226 | [5] -0.185
